Screening data from PubChem BioAssay.
ERa coact inh = ER-alpha (human) coactivator binding inhibition; P03372; TR-FRET ER-alpha LBD / SRC-1 peptide, estradiol-bound; inhibition, % at 25.6 µM; hit rate 1.7% among 86,000; AID 629; in the data active = inhibition above about 50%;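 note: 0% = receptor plus peptide control and 100% = peptide only without receptor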
FAK blocker = FAK (human) kinase inhibition; biochemical FAK kinase activity assay; inhibition, %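 (tested at 7 µM)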; hit rate 0.84% among 97,000; in the data active = inhibition above about 19%;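 note: 0% = DMSO and 100% = reference compound high control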
LYP act = LYP (human) phosphatase activation. Q9Y2R2. recombinant LYP, DiFMUP fluorescence; 0 = plate median, 100 = signal doubled. activation, % at 2 µM. hit rate 0.11% among 96,000;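 active = activation at 2 µM above a set limit, the mean plus 5 SD, cut at about 37% in these data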
ERb SRC1 inh = ER-beta (human) coactivator binding inhibition. TR-FRET ER-beta LBD / SRC1-Cy5 peptide binding; receptor agonist-loaded with 1 µM estradiol. AID 633. hit rate 1.3% among 86,000. inhibition, % at 25.6 µM;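 active = compounds whose percent inhibition of the receptor-coactivator binding signal exceeds about 50% in the single-dose screen, limit read from the data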;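 note: 0% = receptor plus peptide wells without compound and 100% = peptide-only wells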
Target sequence (Q92731 whole entry, looked up, the tested form may be a part): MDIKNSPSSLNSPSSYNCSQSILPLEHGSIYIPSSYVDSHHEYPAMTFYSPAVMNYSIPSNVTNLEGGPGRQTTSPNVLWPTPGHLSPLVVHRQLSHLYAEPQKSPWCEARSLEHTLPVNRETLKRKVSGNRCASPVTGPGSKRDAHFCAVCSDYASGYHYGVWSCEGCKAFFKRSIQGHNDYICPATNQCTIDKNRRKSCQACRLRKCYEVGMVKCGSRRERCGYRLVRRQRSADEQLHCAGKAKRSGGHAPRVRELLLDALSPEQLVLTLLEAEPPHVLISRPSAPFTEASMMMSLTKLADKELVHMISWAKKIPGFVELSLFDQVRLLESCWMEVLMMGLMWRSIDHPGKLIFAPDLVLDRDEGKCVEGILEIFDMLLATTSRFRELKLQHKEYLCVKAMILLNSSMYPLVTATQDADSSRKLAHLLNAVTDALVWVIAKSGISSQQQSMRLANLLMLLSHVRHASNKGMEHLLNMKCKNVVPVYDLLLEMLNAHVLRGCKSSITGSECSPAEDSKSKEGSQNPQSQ
ERa coact pot = ER-alpha (human) coactivator binding potentiation. P03372. TR-FRET ERalpha-LBD/SRC-Cy5 coactivator binding, 2 h; 100 = basal binding, no effect. coactivator binding (% of control), % at 25.6 µM. hit rate 1.3% among 86,000; in the data active = activity above about 200%;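 note: binding measured in presence of low estradiol as agonist stimulus; 0% = peptide alone without receptor and 100% = receptor with peptide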
LYP inh 2 = inhibitors of human LYP (PTPN22) phosphatase; hit rate 0.21% among 96,000; AID 640; inhibition, % at 2 µM; Q9Y2R2; recombinant LYP catalytic domain, DiFMUP fluorescence;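 active = inhibition at 2 µM at or above a set limit, the screen mean plus 3 SD, cut at about 24% in these data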;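 note: 0% = DMSO with enzyme and 100% = enzyme fully blocked by orthovanadate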
The depositor's hits bear a star; nt = not tested or not shown; [ ] = dose if it differs, or a comment. Shown are actives, neighbours in structure and some others; about 3.4% of the full set was active somewhere.

SMILES | ERa coact inh | FAK blocker | LYP act | ERb SRC1 inh | ERa coact pot | LYP inh 2
C=C(C)CSc1nc2c(cc1C#N)CCC2 | 4.1 | 2.4 | -1.2 | 99.2*[fluorescence artefact?] | 125.2 | -1.4
O=C(Nc1ccc(F)cc1F)c1cc2ncc(Br)cn2n1 | 39.1 | 1.5 | 0.1 | 44.3 | 99.0 | -3.2
COc1ccc(OC)c(-c2cc(C(=O)Nc3cccc(Cl)c3)no2)c1 | 28.8 | -4.2 | 10.8 | -3.2 | 92.8 | -13.8
CN(C)S(=O)(=O)c1ccc(NC(=O)CN2CCN(C(c3ccccc3)c3ccccc3)CC2)cc1 | nt | -0.5 | -9.7 | nt | nt | 13.1
Cc1cc(=O)[nH]c(SCC(=O)Nc2nc3c(s2)CCCC3)n1 | 0.8 | -3.7 | 2.2 | 77.8* | 106.6 | -1.5
Cc1ccc2c(n1)CC(C)(C)CC2=O | nt | 1.8 | 13.1 | nt | nt | -10.4
Cc1ccccc1NS(=O)(=O)c1ccc(OCC(=O)N2CCCCC2)cc1 | 5.4 | -1.1 | -5.3 | 5.8 | 100.8 | 2.7
COc1ccc(C(C)(C)C)cc1NC(=O)c1c(C)noc1C | -10.9 | -1.1 | -4.6 | -9.8 | 111.1 | 1.8
Cc1cccc(N=C2NC(=O)/C(=C3/C(=O)N(C)c4ccccc43)S2)c1C | 61.4* | -5.1 | 7.3 | 37.4 | 26.1 | -10.6
CCCCCCN=CC1=C(O)C(C(=O)OC)C(C)(C)CC1=O (configuration not stated) | 42.2 | 0.0 | 4.0 | 60.2* | 54.0 | -1.8
COC(=O)C1C(=O)C2=C(CC1C)NC(C)=C(C(=O)OC1CCCCC1)C2c1ccc(N(C)C)cc1 (configuration not stated) | 20.8 | 7.1 | -1.9 | 12.2 | 222.9* | 5.5
CC1CC(C)CN(C(=O)c2ccc3c(c2NCCO)C(=O)c2ccccc2C3=O)C1 (configuration not stated) | -19.0 | 1.1 | 13.4 | -25.3 | 94.2 | -12.8
O=C(NC(=S)Nc1nc2c(s1)CSc1ccccc1-2)c1ccccc1 | 3.3 | -4.7 | -11.9 | 0.9 | 179.0 | 9.5
Cn1cc(Br)c(C(=O)NNC(=O)c2cccc(Br)c2)n1 | nt | 0.3 | -9.6 | nt | nt | 12.0
CCOC(=O)c1ccc(NC(=O)Cn2nnc(-c3ccccc3)n2)cc1 | 9.3 | -2.5 | 6.1 | 7.1 | 104.1 | -6.8
COc1cccc(C2C(C#N)=C(N)Oc3cc(C)oc(=O)c32)c1OC (configuration not stated) | -3.5 | nt | nt | -6.9 | 96.6 | nt
COc1ccc(OC)c(-c2cc(C(=O)Nc3cc(C)on3)no2)c1 | 34.5 | 5.7 | -9.0 | 32.6 | 245.2*[fluorescence artefact?] | 7.4
COc1ccc(CC(=O)Nc2ccc(-c3nnc(-c4ccccc4)o3)cc2)cc1OC | 70.3*[fluorescence artefact?] | -30.0 | -8.4 | 50.7*[fluorescence artefact?] | 96.8 | 5.2
COc1ccc(-c2nc(-c3ccc(Br)cc3)no2)c(OC)c1 | 13.1 | -0.3 | -1.0 | 8.9 | 205.7*[fluorescence artefact?] | -0.4
O=c1c2ccccc2nnn1CSc1nnc(-c2cccnc2)n1-c1ccccc1F | -1.9 | 0.0 | -3.2 | -12.3 | 114.8 | 0.0
COc1ccc(CNC(=O)c2cc(-c3cccs3)on2)cc1 | 75.8* | -4.8 | -4.8 | 51.3*[fluorescence artefact?] | 156.2 | 1.8
COc1ccc(CC(=O)NC2CC(C)(C)NC(C)(C)C2)cc1 | 5.7 | 0.3 | -1.2 | -5.3 | 116.2 | 0.6
Cc1ccc2c(CC(=O)OCc3csc(C)n3)coc2c1 | 3.7 | -2.5 | 7.6 | 4.9 | 115.4 | -3.5
COc1cc(OC)cc(-c2nc(-c3ccccc3OC)no2)c1 | -1.6 | 0.0 | -5.3 | -5.0 | 488.1*[fluorescence artefact?] | 4.8
CCCCOC(=O)c1c(C)oc2ccc(NS(=O)(=O)c3ccc4c5c(cccc35)C(=O)N4)cc12 | 44.9 | 5.2 | -10.4 | 53.2* | 54.4 | 11.2
SMILES | ERa coact inh | FAK blocker | LYP act | ERb SRC1 inh | ERa coact pot | LYP inh 2
OC[C@H]1O[C@@H](n2cnc3c(NC4CCCC4)ncnc32)[C@H](O)[C@@H]1O | 0.2 | nt | nt | -1.2 | 116.8 | nt
O=C(c1ccc(NC2=NC3CS(=O)(=O)CC3S2)cc1)N1CCc2ccccc2C1 (configuration not stated) | -1.4 | nt | nt | -7.3 | 89.7 | nt
CC(=O)NC1CC2CCCC(C1)N2C(=O)Nc1ccccc1 (configuration not stated) | -5.4 | -1.2 | -58.8 | -6.7 | 121.2 | 59.5*
CCCOc1ccc(N2CC(C(=O)NC(C)C)CC2=O)cc1 (configuration not stated) | 0.9 | -12.8 | 4.5 | -5.2 | 106.5 | -4.4
Cc1cccc(CSc2nc3c(cc2C#N)CCC3)c1 | 20.9 | -3.3 | -3.1 | 67.9*[fluorescence artefact?] | 179.3 | -4.4
Cc1nonc1OCC(C)(COc1nonc1C)NC(=O)c1ccccc1 | -6.2 | -1.8 | -1.9 | 2.6 | 103.3 | 0.1
Cc1ccc(-n2c(SCn3nnc4ccccc4c3=O)nnc2-c2cccnc2)c(C)c1 | 86.9*[fluorescence artefact?] | nt | nt | 48.2 | 35.6 | nt
Clc1ccc(-n2ncc3c(NCC4CCCO4)ncnc32)cc1 (configuration not stated) | 25.7 | nt | nt | 54.8*[fluorescence artefact?] | 73.3 | nt
C=CCn1c(SCC(=O)NC2CCCCC2)nnc1C(C)NC(=O)c1cccs1 (configuration not stated) | 83.3* | -5.5 | 5.8 | -4.9 | 128.6 | -10.7
CCOc1ccccc1CNC(=O)Cn1c(=O)oc2ccccc21 | 8.2 | -1.5 | -4.4 | 54.8*[fluorescence artefact?] | 89.7 | 1.7
O=C(NC1CC2CCCC(C1)N2C(=O)Nc1ccccc1)c1ccncc1 (configuration not stated) | 2.9 | -1.1 | -5.4 | -3.1 | 97.8 | 7.7
O=C(O)c1ccccc1OCCOc1ccccc1C(=O)O | -12.3 | 7.5 | -13.8 | -6.0 | 134.1 | 11.3
CCOc1ccc2nc(NCCNC(=O)Nc3cccc(C)c3)c(C#N)cc2c1 | 51.1*[fluorescence artefact?] | 0.4 | -2.0 | 10.6 | 121.0 | 0.0
CCN(CC)C(=O)CSc1nc2sc3c(c2c(=O)n1-c1ccc(C)cc1)CC(C)(C)SC3 | -16.6 | 1.8 | -10.0 | -15.2 | 245.8* | 10.5
O=C(CSc1n[nH]c(-c2ccccc2)n1)c1ccc(O)c(O)c1 | 67.0*[fluorescence artefact?] | nt | nt | 77.0*[fluorescence artefact?] | 49.2 | nt
Cc1ccc(CSC2=Nc3ccccc3C3=NC(CC(=O)NCc4ccco4)C(=O)N23)cc1 (configuration not stated) | 49.4 | 6.9 | -19.5 | 33.7 | 116.6 | 24.3*
COCCNC(=O)c1cc(-c2cccs2)on1 | nt | -4.3 | -8.5 | nt | nt | 6.3
COc1ccc(OC)c(C2/C(=C(/O)c3ccc(C)cc3)C(=O)C(=O)N2Cc2ccco2)c1 (configuration not stated) | 95.7*[fluorescence artefact?] | nt | nt | 9.2 | 85.1 | nt
O=S(=O)(Nc1nccs1)c1cc(Cl)ccc1Cl | 55.9* | 5.9 | -12.6 | 51.2* | 51.2 | 11.8
CC1=C(C(=O)c2ccccc2)C(c2cn(-c3ccccc3)nc2-c2ccc(Cl)cc2)NC(=S)N1 (configuration not stated) | -12.3 | -10.3 | 7.7 | -2.7 | 282.1*[fluorescence artefact?] | -5.8
O=C(NCc1cccs1)c1cc(-c2cccs2)on1 | -5.5 | 7.7 | -2.8 | -5.8 | 114.1 | 1.1
Cc1cc(C(=O)CSc2nnc(-c3ccccc3)n2C)c(C)n1C | 4.2 | 0.1 | 7.6 | 5.9 | 115.0 | -8.4
CCOC(=O)c1cn(-c2ccc(F)c(F)c2)c2c(F)c(F)c(F)c(F)c2c1=O | nt | 1.5 | 4.3 | nt | nt | -6.5
CN(C)c1ccc(N2CN=C3SCC(=O)N3C2)cc1 | 19.7 | 15.2 | 9.3 | 86.0*[fluorescence artefact?] | 92.4 | -6.5
